# Screening data: PubChem, National Center for Advancing Translational Sciences (NCATS)
# Most compounds without a hit are left out; they make up all but 1.1% or so of the library.
# ASM inhibitor: Inhibitors of Secretory Acid Sphingomyelinase (S-ASM): qHTS; Potency, µM (doses to about 57.5 µM), for the others: top-dose activity change, negative = inhibition, most hits filed as inhibitors; hit rate 0.006% among 340,000; placental ASM, HMU-PC fluorogenic substrate, 60 min; note: potency is the fitted concentration of half-maximal effect
# Target sequence (P17405 47-631 limits assumed): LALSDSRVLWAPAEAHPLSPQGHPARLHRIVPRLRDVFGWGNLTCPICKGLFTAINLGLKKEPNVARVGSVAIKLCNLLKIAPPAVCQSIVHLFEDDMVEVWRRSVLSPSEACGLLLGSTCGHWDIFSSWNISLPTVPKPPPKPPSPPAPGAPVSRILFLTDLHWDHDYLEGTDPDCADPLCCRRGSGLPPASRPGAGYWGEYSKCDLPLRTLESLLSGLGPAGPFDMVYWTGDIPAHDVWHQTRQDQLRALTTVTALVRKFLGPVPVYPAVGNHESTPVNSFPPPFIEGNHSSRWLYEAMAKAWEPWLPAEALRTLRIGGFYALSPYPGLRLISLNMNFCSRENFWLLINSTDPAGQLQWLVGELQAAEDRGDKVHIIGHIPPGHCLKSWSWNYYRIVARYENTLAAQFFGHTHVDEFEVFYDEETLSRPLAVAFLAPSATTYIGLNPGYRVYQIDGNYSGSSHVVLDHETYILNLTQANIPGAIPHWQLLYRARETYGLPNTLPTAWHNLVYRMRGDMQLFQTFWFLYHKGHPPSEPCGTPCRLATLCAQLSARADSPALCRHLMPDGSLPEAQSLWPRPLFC
#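 Human placenta-derived ASM preincubated with compound 10 min at room temperature, then reacted with 9 uM (final) fluorogenic HMU-PC substrate for 60 min at 37 C. Stop solution raises pH to 10; fluorescence read at Ex 386/Em 447 nm.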
# RXFP1 ag: qHTS Assay for Agonists of the Relaxin Receptor RXFP1; HEK293T-RXFP1 cAMP TR-FRET, 30 min; response scale: percent of porcine relaxin response, buffer zero; Potency, µM (highest dose often 57.5 µM), for the others: at the highest dose activation, actives largely listed as activators; hit rate 0.3% among 370,000; Relaxin receptor 1 (Homo sapiens), Q9HBX9; AID 2676, 2010; note: potency is the fitted concentration of half-maximal effect; % is set by controls: 0 for no effect and ±100 for the full control effect; nearly all actives have a fitted effect of over 60% in size
#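 HEK293T cells stably expressing RXFP1 were pretreated with the PDE4 inhibitor Ro 20174, exposed to compounds for 30 min at 37C, lysed, and cAMP was read by TR-FRET. Data normalized to buffer (basal) and 29 nM porcine relaxin (100%).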
# RXFP1 antagonist: qHTS Assay for Antagonists of the Relaxin Receptor RXFP1; AID 1259400, 2018; Relaxin receptor 1 (Homo sapiens), Q9HBX9; activity change, negative = inhibition, % at 57.5 µM; hit rate 0.59% among 350,000; HEK293-RXFP1, relaxin-stimulated cAMP HTRF, 30 min; hits give low values;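 active = activity change of -60% or lower, but not beyond a set lower limit; inconclusive = change between -60% and -40%, or beyond the set limit; inactive = change above -40%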; note: % is set by controls: 0 for no effect and ±100 for the full control effect
# gsp antag: qHTS for Antagonists of gsp, the Etiologic Mutation Responsible for Fibrous Dysplasia/McCune-Albright Syndrome: qHTS. hit rate 0.4% among 340,000. gsp-mutant cells, cAMP HTRF, 30 min. Potency, µM (highest dose often 76.9 µM), for the others: top-dose activity change, negative = inhibition, actives largely listed as inhibitors. AID 624288, 2012; calls by dose curve; cell line not stated here;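 note: intracellular cAMP measured with PDE inhibitor Ro 20-1724 present during compound exposure; potency is the fitted concentration of half-maximal effect; % is set by controls: 0 for no effect and ±100 for the full control effect; nearly all actives have a fitted effect of over 65% in size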
#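 HTRF cAMP read-out (cAMP-d2 plus anti-cAMP antibody-K in lysis buffer, 30 min RT). Before lysis, cells are exposed to compounds with […] for 30 min at 37C in DPBS containing Ca/Mg, BSA and Tween 20.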
# gsp agonist: qHTS for Agonist of gsp, the Etiologic Mutation Responsible for Fibrous Dysplasia/McCune-Albright Syndrome: qHTS. gsp mutant cells, cAMP HTRF, 30 min. Potency, µM (highest dose often 76.9 µM), for the others: at the top dose activation (cAMP increase), usual class: activators. hit rate 0.13% among 340,000. AID 624287, 2012; active = well fitted activation curve with a large enough effect; inconclusive = small, poorly fitted or top-dose-only effect, or another doubt; inactive = no such curve, though single readings can be large or run the other way; cell line not stated here;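 note: phosphodiesterase inhibitor Ro 20-1724 added with compounds to block cAMP breakdown; potency is the fitted concentration of half-maximal effect; nearly all actives have a fitted effect of over 60% in size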
#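 Cells in DMEM/10% FBS with G418 were pretreated with compounds in DMSO plus […] (300 uM stock) for 30 min at 37C. cAMP was measured by HTRF (cAMP-d2 plus anti-cAMP antibody-K) after 30 min at room temperature.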
# a7 integrin act: qHTS for Activators of Integrin-Mediated Alleviation for Muscular Dystrophy; hit rate 0.064% among 350,000; Potency, µM (doses to about 38.3 µM), for inactives: at the highest dose activation, hits mostly activators; alpha7betagal myoblasts, beta-gal FDG fluorescence, 48 h;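 note: potency is the fitted concentration of half-maximal effect; 100% = response of the positive control SU9516; nearly all actives have a fitted effect of over 60% in size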
#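 alpha7betagal+/- myoblasts (passage 13, 250/well) treated 48 h at 37C with compounds at 1:260 dilution of DMSO stock. Lysed, then beta-galactosidase activity read as FDG fluorescence (ex 480/em 540) after 30 min, with pre-read for autofluorescence.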
# * hit, by the source's call; ? = inconclusive; nt = no result given; + = active, no number; ! = repeats disagree; [ ] = another dose, or the depositor's remark. Unless noted, calls come from the whole dose curve; as a rule, active = well fitted curve in the direction sought with a large enough effect; inconclusive = small, poorly fitted or top-dose-only effect, or another doubt; inactive = no such curve, though single readings can be large; an effect the other way counts as inactive or inconclusive.
SMILES,ASM inhibitor,RXFP1 ag,RXFP1 antagonist,gsp antag,gsp agonist,a7 integrin act
COc1cc(/C=C(/C#N)C(=O)Nc2ccccc2)ccc1OCc1ccc(C(=O)O)cc1,4%,-1%,4,?,0%,-4%
CCN(CC)CCn1c(=N)n(CC(O)COc2cccc(C)c2)c2ccccc21 (centres undefined),2%,1%,?,12%,0%[15.4 µM],-71%
O=C(CCCCCn1c(=O)[nH]c2ccccc2c1=O)N1CCN(c2ccc(Cl)cc2)CC1,nt,7%,-2,nt,nt,nt
CCOC(=O)C=Nc1c(N)n(C)c(=O)n(C)c1=O,18%,3%,nt,13%,2%,5%
COC(=O)[C@H](Cc1ccccc1)NC(=O)N1CCN(c2ccc(F)cc2)CC1,2%,-5%,0,-22%,-36%,-25%
COc1cccc(-c2cc(C(=O)NCc3ccco3)c3ccccc3n2)c1,-3%,-2%,-86*,-2%,-45%,-31%
OCCCNCc1ccc(N(c2ccccc2)c2ccccc2)cc1,-3%,0%,-69*,14%,?,-65%
CCN(CC)C(=O)Nc1ccc(OCC(O)CNC(C)(C)C)c(C(C)=O)c1 (centres undefined),nt,nt,-11,nt,nt,nt
O=c1oc2ccccc2c(NC2CCCCC2)c1NS(=O)(=O)c1ccc(F)c(Cl)c1,8%,1%,-63*,-29%,?,16%
CCOC(=O)c1cc(C)n(CC2CCC(C(=O)Nc3cccc(C(C)=O)c3)CC2)c1C (centres undefined),nt,-2%,5,nt,nt,nt
O=C(CCS(=O)(=O)c1nc(-c2cccs2)cc(C(F)(F)F)n1)Nc1ccc(F)c(Cl)c1,nt,0%,-60*,nt,nt,nt
O=C(N/N=C/c1ccc(-c2cccc([N+](=O)[O-])c2)o1)c1ccccc1O,-3%,3%,-6,50µM*,-23%,17%
Cc1nn(C)c(C)c1CN(C)S(=O)(=O)c1ccc(F)cc1,6%,0%,10,-21%,-4%,-42%
Cc1ncc([N+](=O)[O-])n1C,nt,nt,6,nt,nt,nt
COc1ccc(-n2c(CCC(=O)O)ccc2-c2ccc(F)cc2)c(OC)c1,12%,1%,5,35µM*,-40%,-7%
O=C1Nc2ccccc2Cc2ccccc21,nt,nt,-3,nt,12%,-14%
O=C(Nc1ccc(C(=O)N2CCOCC2)cc1)c1ccccc1,8%,nt,nt,4%,nt,-15%
COc1cccc(-c2csc(N3CCN(C(=S)NCC(C)C)CC3)n2)c1,-4%,-1%,-15,?,?,-14%
Cc1ccc(N=Cc2cc3c(cc2O)OC(N)=C(C#N)C3c2ccccc2)cc1 (centres undefined),50%,0%,-69*,?,-14%,-16%
COc1ccc(C)cc1NC(=O)C(=O)NCC(c1cccnc1)N1CCN(c2ccccc2F)CC1 (centres undefined),nt,-2%,-33,nt,nt,nt
COc1cccc(-c2noc(C3CCCN(C(=O)c4ccccc4OC)C3)n2)c1 (centres undefined),-1%,0%,-4,35µM*,0%,-33%
CC1(C)CC(=O)C(C(C2=C(O)CC(C)(C)CC2=O)c2ccc(Br)s2)C(=O)C1 (centres undefined),-1%,0%,-99*,-25%,?,-49%
COc1cccc(C(=O)Nc2cccc(C(=O)OCc3cc(=O)n4nc(C5CC5)sc4n3)c2)c1,nt,6%,-4,nt,nt,nt
CN(CC(=O)Nc1ccc(Cl)c(Cl)c1)Cc1nnc(-c2ccc(F)cc2)o1,-2%,0%,-63*,-10%,-27%[15.4 µM],?
CCC(C)NCCOCCOc1ccc(Cl)c2ccccc12 (centres undefined),-4%,0%,-78*,-5%,16%,-60%
SMILES,ASM inhibitor,RXFP1 ag,RXFP1 antagonist,gsp antag,gsp agonist,a7 integrin act
O=C(CSc1nnc(-c2ccco2)c(-c2ccco2)n1)c1ccccc1,-2%,27%,-97*,-28%,1%,6%
CCOC(=O)c1ccc(CN(Cc2ccccc2C)S(=O)(=O)c2ccc(C(C)(C)C)cc2)cc1,nt,2%,-6,nt,nt,nt
Cc1ccc(C)c(NC(=O)c2ccc(CN3CC(=O)N4CCCCC4C3=O)cc2)c1 (centres undefined),nt,2%,-5,nt,nt,nt
CC(C)NC(=O)c1ccc(C=O)cc1,nt,nt,15,nt,nt,nt
Cc1noc(C)c1C(=O)Nc1nc(-c2ccc([N+](=O)[O-])cc2)cs1,-3%,4%,?,28µM*,-58%,-5%
Cc1ccc(C)n1-c1ccc(C(=O)NN)cc1,1%,-1%,-71*,16%,14%[15.4 µM],11%
Cc1c(Cl)cccc1NC(=O)CN1C(=O)CCn2nc(-c3cccn3C)cc21,nt,5%,-10,nt,nt,nt
[N-]=C=C1C(=S)NC(=O)[C@H]([n+]2ccccc2)[C@H]1c1ccc(Cl)cc1,1%,9%,-2,5%,20µM*,25%
COc1cc2c(N3CCN(C(=O)Nc4ccc(OC(C)C)cc4)CC3)ncnc2cc1OCCCN1CCCCC1,nt,nt,14,nt,nt,nt
Cc1cccc(C)c1NC(=O)c1nc(S(=O)(=O)Cc2ccccc2)ncc1Cl,0%,-2%,-70*,2%,-18%[15.4 µM],-74%
COc1ccc(CN2CCN(c3ncnc4scc(-c5ccc(F)cc5)c34)CC2)cc1,-4%,-1%,-61*,-46%,-12%[15.4 µM],-21%
